The nature of experiment [1]: NCI Yeast Anticancer Drug Screen. Data for the rad50 strain (AID 155).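 Further: 0% = growth of vehicle-only cultures of the same strain.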 The following applies: S. cerevisiae rad50 strain growth inhibition, stronger effect = higher value. Summed up:
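Compounds were tested on a yeast strain with an engineered DNA damage repair alteration; the reported value is growth inhibition normalised to vehicle treatment.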

Experiment [2] can be described thus: NCI Yeast Anticancer Drug Screen. Data for the mec2-1 strain (AID 157). The following applies: S. cerevisiae mec2-1 strain, stronger effect = higher value. In short, it runs like this: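 Using mec2-1 yeast: add compound, measure growth, express inhibition versus vehicle-treated cultures.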
Experiment [3] in a line: NCI Yeast Anticancer Drug Screen. Data for the sgs1 mgt1 strain (AID 161).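 Further: 0% = growth of cultures given vehicle only.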 The following applies: S. cerevisiae sgs1 mgt1 strain, stronger effect = higher value. In short, it runs like this:
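Growth of a repair-deficient yeast mutant was monitored after compound treatment and expressed as inhibition relative to vehicle-treated cultures.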

The nature of experiment [4]: NCI Yeast Anticancer Drug Screen. Data for the cln2 rad14 strain (AID 165).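 Further: 0% = growth equal to vehicle treated cultures.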 The following applies: S. cerevisiae cln2 rad14 strain, stronger effect = higher value. In short, it runs like this: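 Yeast strain cln2 rad14, bearing defects in cell cycle control and DNA repair, serves as the test system; values reflect growth inhibition compared with vehicle.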
The nature of experiment [5]: NCI Yeast Anticancer Drug Screen. Data for the bub3 strain (AID 167). The following applies: S. cerevisiae bub3 mutant strain, stronger effect = higher value. In short, it runs like this:
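Growth of a checkpoint-deficient yeast mutant is measured after compound exposure. Values represent inhibition relative to vehicle.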

The nature of experiment [6]: NCI Yeast Anticancer Drug Screen. Data for the mlh1 rad18 strain (AID 175). The following applies: S. cerevisiae mlh1 rad18 strain growth inhibition, stronger effect = higher value. Summed up:
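Steps: expose repair-defective yeast to compound; measure growth; express inhibition against vehicle-treated controls.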

[7] abbreviates: at 5.0 µM (retest, dose inferred, filed as 0.5).
Setting [8] is: at 50.0 µM (retest, dose inferred, filed as 5.0).

For four molecules, growth inhibition results are on record in PubChem BioAssay (NCI).

Structures are written as SMILES. The panel holds about 79,000 compounds, 15% with a hit somewhere; the sample as a whole holds those more often. The source made the active and inactive calls. No stated cut-off is given here; in the data, active means growth inhibition above about 70%; inactive means the rest.

As for `[N-]=[N+]=NC1(N=[N+]=[N-])C(=O)NN=C(c2ccccc2)C1=O` (configuration not stated), the growth inhibition was -12% (inactive) in experiment [1] (setting [7]); 87% (active) in experiment [1] (setting [8]); 84% (active) in experiment [1] (at 50.0 µM); 15% (inactive) in experiment [2] (setting [7]); 91% (active) in experiment [2] (setting [8]); 91.2% (active) in experiment [2] (at 50.0 µM). Besides, the growth inhibition in experiment [3] (setting [7]) was 4% (inactive); in experiment [3] (setting [8]), 83% (active); in experiment [3] (at 50.0 µM), 88% (active); in experiment [4] (setting [7]), 23% (inactive); in experiment [4] (setting [8]), 87% (active); in experiment [4] (at 50.0 µM), 86.8% (active). Also, the growth inhibition was -3% (inactive) in experiment [5] (setting [7]); 97% (active) in experiment [5] (setting [8]); 89.7% (active) in experiment [5] (at 50.0 µM); 31% (inactive) in experiment [6] (setting [7]); 97% (active) in experiment [6] (setting [8]); 79.7% (active) in experiment [6] (at 50.0 µM).

Regarding `C[N+](C)(C)CC1CCCC1=O` (configuration not stated), the growth inhibition is 18% (inactive) in experiment [1] (setting [7]); 70% (active) in experiment [1] (setting [8]); 51.6% (inactive) in experiment [1] (at 50.0 µM); 16% (inactive) in experiment [2] (setting [7]); 59% (inactive) in experiment [2] (setting [8]); 21.3% (inactive) in experiment [2] (at 50.0 µM). For the same molecule, the growth inhibition was 13% (inactive) in experiment [3] (setting [7]); 58% (inactive) in experiment [3] (setting [8]); 24.6% (inactive) in experiment [3] (at 50.0 µM); 11% (inactive) in experiment [4] (setting [7]); 34% (inactive) in experiment [4] (setting [8]); 19.2% (inactive) in experiment [4] (at 50.0 µM). The growth inhibition is 20% (inactive) in experiment [5] (setting [7]); 70% (active) in experiment [5] (setting [8]); 8.15% (inactive) in experiment [5] (at 50.0 µM); 21% (inactive) in experiment [6] (setting [7]); 77% (active) in experiment [6] (setting [8]); 22.6% (inactive) in experiment [6] (at 50.0 µM).

For the molecule `COc1cc(C2c3cc4c(cc3OC(N3CCOCC3)C2C)OCO4)cc(OC)c1OC` (configuration not stated), the growth inhibition was 18% (inactive) in experiment [1] (setting [7]); 22% (inactive) in experiment [1] (setting [8]); -12.6% (inactive) in experiment [1] (at 50.0 µM); 21% (inactive) in experiment [2] (setting [7]); 31% (inactive) in experiment [2] (setting [8]); -2.55% (inactive) in experiment [2] (at 50.0 µM). Further, the growth inhibition in experiment [3] (setting [7]) is -17% (inactive); in experiment [3] (setting [8]), -10% (inactive); in experiment [3] (at 50.0 µM), -1.05% (inactive); in experiment [4] (setting [7]) it was 4% (inactive); in experiment [4] (setting [8]), 0% (inactive); in experiment [4] (at 50.0 µM), 4.2% (inactive). In addition, the growth inhibition was 0% (inactive) in experiment [5] (setting [7]); -11% (inactive) in experiment [5] (setting [8]); 13.3% (inactive) in experiment [5] (at 50.0 µM); 22% (inactive) in experiment [6] (setting [7]); 28% (inactive) in experiment [6] (setting [8]); 0.7% (inactive) in experiment [6] (at 50.0 µM).

As for `CCCCCCCC(=O)[O][Hg][c]1ccccc1`, the growth inhibition in experiment [1] (setting [7]) is 99% (active); in experiment [1] (setting [8]), 99% (active); in experiment [1] (at 50.0 µM) it was 99.5% (active); in experiment [2] (setting [7]), 100% (active); in experiment [2] (setting [8]), 100% (active); in experiment [2] (at 50.0 µM), 99.8% (active). Moreover, the growth inhibition was 100% (active) in experiment [3] (setting [7]); 100% (active) in experiment [3] (setting [8]); 99.7% (active) in experiment [3] (at 50.0 µM); 99% (active) in experiment [4] (setting [7]); 99% (active) in experiment [4] (setting [8]); 99.5% (active) in experiment [4] (at 50.0 µM). Further, the growth inhibition in experiment [5] (setting [7]) is 100% (active); in experiment [5] (setting [8]), 99% (active); in experiment [5] (at 50.0 µM), 99.8% (active); in experiment [6] (setting [7]) it was 100% (active); in experiment [6] (setting [8]), 100% (active); in experiment [6] (at 50.0 µM), 99.7% (active).
